In PubChem BioAssay:
Where “and” joins values, the source holds several entries; their conditions need not be identical. Equal entries are not always repeated. Calls of active or inactive are those of the source.

Key:
[1] = anti-His antibody binders, primary screen, artefact control for SMM control protein annotation, biochemical, small-molecule microarray, 635 nm fluorescence (AID 1128); details: anti-His Alexa647 antibody binding, higher = more signal;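 note: score merges feature fluorescence with signal-to-noise for each printed compound spot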
[2] = test system: Human papillomavirus type 1a E7 protein (residues 1-88); assay: HPV1a E7 small-molecule binders, primary screen, biochemical, small-molecule microarray, residues 1-88, 635 nm (AID 1129); details: small-molecule microarray binding, fluorescence 635 nm; higher = more signal
[3] = molecular target: Focal adhesion kinase 1 (Homo sapiens) (UniProt Q05397); assay: small-molecule microarray binders of FAK, primary screen, biochemical, 635/667 nm fluorescence, BSA, DTT (AID 1130); details: PTK2 binding, 635 nm fluorescence, higher = more signal;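 note: composite of spot emission at 667 nm and signal to noise over triplicate slides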
Focal adhesion kinase 1 (Homo sapiens), sequence (Q05397 whole entry, looked up): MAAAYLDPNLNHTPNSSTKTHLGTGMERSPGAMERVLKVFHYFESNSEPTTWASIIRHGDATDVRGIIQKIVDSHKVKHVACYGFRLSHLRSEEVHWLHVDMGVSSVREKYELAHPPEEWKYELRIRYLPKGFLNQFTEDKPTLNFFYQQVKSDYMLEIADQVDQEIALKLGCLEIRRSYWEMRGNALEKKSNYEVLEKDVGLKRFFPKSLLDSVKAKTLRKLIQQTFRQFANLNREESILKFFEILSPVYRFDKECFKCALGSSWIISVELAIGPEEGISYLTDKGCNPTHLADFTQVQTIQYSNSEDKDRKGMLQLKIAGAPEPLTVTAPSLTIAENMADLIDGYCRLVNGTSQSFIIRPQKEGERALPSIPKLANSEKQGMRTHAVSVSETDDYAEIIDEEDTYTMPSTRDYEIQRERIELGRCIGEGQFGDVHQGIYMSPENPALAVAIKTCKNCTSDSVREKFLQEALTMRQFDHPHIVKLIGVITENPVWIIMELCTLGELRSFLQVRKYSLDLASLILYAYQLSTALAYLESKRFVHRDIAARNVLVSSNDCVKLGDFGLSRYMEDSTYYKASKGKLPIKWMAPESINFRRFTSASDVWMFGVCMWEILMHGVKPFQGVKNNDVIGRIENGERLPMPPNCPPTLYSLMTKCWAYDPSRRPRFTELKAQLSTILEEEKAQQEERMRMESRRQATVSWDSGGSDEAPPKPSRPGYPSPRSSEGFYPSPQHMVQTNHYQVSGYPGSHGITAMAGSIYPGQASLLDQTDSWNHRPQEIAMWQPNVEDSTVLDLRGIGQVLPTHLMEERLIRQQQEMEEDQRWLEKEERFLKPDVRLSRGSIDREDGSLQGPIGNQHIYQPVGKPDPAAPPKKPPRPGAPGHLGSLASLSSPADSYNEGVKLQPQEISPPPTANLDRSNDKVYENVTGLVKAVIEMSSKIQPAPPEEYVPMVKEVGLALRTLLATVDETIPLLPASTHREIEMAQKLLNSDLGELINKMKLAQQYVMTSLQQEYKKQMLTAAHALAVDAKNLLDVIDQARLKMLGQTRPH

[4] = test system: Fibrinogen (Alexa647-labelled); assay: fibrinogen binders on compound microarrays, profiling panel, artefact control for SMM control-protein annotation, biochemical, small-molecule microarray, 635/667 nm fluorescence (AID 1131); details: fibrinogen-A647 binding fluorescence, higher = more signal;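 note: z-score merges 667 nm fluorescence with per-spot signal-to-noise over triplicate slides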
[5] = molecular target: Follistatin (Homo sapiens) (UniProt P19883); assay: follistatin binders on small-molecule microarrays, primary screen, biochemical, small-molecule microarray, 635/667 nm fluorescence (AID 1132); details: FST binding, 635 nm fluorescence, higher = more signal
Follistatin (Homo sapiens), sequence (P19883 whole entry, looked up): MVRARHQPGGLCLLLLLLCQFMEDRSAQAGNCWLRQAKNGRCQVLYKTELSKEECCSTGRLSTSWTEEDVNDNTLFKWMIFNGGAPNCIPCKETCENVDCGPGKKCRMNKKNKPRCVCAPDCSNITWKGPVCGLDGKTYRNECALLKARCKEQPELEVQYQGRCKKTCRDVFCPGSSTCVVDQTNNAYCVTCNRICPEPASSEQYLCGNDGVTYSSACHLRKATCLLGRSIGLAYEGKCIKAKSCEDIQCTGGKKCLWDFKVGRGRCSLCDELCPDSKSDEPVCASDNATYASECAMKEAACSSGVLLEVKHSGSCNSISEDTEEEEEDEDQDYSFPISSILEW

[6] = molecular target: Fibroblast growth factor 2 (Homo sapiens) (UniProt P09038); assay: FGF2 binders on small-molecule microarrays, primary screen, biochemical, small-molecule microarray, 635/667 nm fluorescence (AID 1133); details: small-molecule microarray binding, FGF2, fluorescence 635/667; higher = more signal
Fibroblast growth factor 2 (Homo sapiens), sequence (P09038 whole entry, looked up): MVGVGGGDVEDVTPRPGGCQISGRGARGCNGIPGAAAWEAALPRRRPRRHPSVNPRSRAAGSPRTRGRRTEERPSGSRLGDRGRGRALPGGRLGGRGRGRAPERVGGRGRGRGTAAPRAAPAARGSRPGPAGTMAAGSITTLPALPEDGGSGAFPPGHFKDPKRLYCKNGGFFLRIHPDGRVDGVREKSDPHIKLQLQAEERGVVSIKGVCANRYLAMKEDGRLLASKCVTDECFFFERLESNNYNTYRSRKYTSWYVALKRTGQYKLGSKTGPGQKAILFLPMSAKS

[7] = mitochondrial membrane potential change in A549 cells, profiling panel, cell-based, JC-1 fluorescence, basal, 24 h, 100 nL (AID 1138); details: higher = more signal;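 note: A549 lung adenocarcinoma cells under basal conditions with no added stimulus; test concentration not given here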
Lefty1 = Lefty1 binders on small-molecule microarrays, primary screen, biochemical, small-molecule microarray, 635/667 nm fluorescence (AID 1139); details: small-molecule microarray binding, fluorescence 635/667; higher = more signal
[8] = test system: wheat germ agglutinin (Triticum aestivum), Alexa647-labelled; assay: wheat germ agglutinin binders on compound microarrays, profiling panel, artefact control for SMM control-protein annotation, biochemical, small-molecule microarray, 635/667 nm fluorescence (AID 1140); details: WGA-A647 binding, 635 nm fluorescence, higher = more signal;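 note: score merges 667 nm feature emission with signal to noise over triplicate slides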
[9] = molecular target: Luciferin 4-monooxygenase (Photinus pyralis) (UniProt P08659); assay: firefly luciferase enzyme inhibitors, primary screen, biochemical, luminescence, purified enzyme, 2006 set (AID 1141); details: SteadyGlo luminescence, 30 min, higher = more signal, called active from +8 up or from −8 down;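 note: cell-free assay with purified firefly luciferase at 100 ng per well in PBS; test concentration not given here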
Luciferin 4-monooxygenase (Photinus pyralis), sequence (P08659 whole entry, looked up): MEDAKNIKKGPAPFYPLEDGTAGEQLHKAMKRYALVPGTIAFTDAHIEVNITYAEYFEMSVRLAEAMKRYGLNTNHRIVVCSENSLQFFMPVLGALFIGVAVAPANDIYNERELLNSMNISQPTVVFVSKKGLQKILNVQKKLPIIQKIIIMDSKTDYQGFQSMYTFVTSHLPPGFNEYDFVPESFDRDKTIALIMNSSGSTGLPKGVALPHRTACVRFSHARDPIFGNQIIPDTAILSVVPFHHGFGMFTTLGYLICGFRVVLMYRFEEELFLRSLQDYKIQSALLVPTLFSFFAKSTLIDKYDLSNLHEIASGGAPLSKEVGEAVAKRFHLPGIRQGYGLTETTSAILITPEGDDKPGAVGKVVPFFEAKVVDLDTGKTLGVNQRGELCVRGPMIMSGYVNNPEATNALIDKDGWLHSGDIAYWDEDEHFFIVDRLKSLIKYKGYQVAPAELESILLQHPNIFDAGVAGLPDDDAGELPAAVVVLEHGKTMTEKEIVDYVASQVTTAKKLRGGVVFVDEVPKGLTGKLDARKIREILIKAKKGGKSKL

| Structure (SMILES) | composite z-score [1] | composite z-score [2] | composite z-score [3] | composite z-score [4] | composite z-score [5] | composite z-score [6] | z-score [7] | composite z-score (Lefty1) | composite z-score [8] | z-score [9] |
| --- | --- | --- | --- | --- | --- | --- | --- | --- | --- | --- |
| CCOC(=O)[C@H](CC(C)C)NC(=O)CCC1CC(OC(=O)NCc2cccc3ccccc23)CC2(CCCC(COC(=O)NCc3ccccc3)O2)O1 (stereo not given in full) | 0.223 | -0.439 | -0.159 | -1.97 | -0.126 | -0.105 | 0.629 | 0.275 | -0.0551 | 0.529 (inactive) |
| C=CC[C@@H](O)c1ccc(O)c(F)c1 | -1.52 and -0.7 | -0.762 and -1.07 | -0.0427 and -0.9 | -0.755 and -1.22 | -1.12 and -0.0709 | -1.42 and -0.594 | -0.933 and 1.15 | -1.9 and -0.344 | 0.106 and -1.3 | -0.0615 (inactive) and -1.14 (inactive) |
| C=CCN(C(=O)C(c1cccs1)N(C(=O)/C=C\C(=O)O)c1ccc(CCO)cc1)C(C)(C)C (stereo not given) | 0.381 and 2.21 | 0.07 and 0.0514 | 0.721 and -0.265 | -0.548 and -3.6 | -0.985 and -1.66 | -1.22 and -1.05 | 0.428 and 0.741 | -1.76 and -2 | 0.559 and -0.287 | -0.928 (inactive) and -0.538 (inactive) |
| CCN1C(=O)[C@H]2[C@H]3[C@H](O)[C@H](O)CC(=NNC(=O)OCc4ccc(OC)cc4)[C@H]3CC[C@H]2C1=O | 0.0442 | 0.0241 | 0.0983 | 0.171 | -0.699 | -0.623 | 0.647 | 0.107 | 0.77 | -0.716 (inactive) |
| COC(=O)CC=C[C@@H](C)[C@@H](CO)NS(=O)(=O)c1ccc(C)cc1 | 0.929 and 0.293 | 0.298 and 0.512 | 0.0223 and -0.111 | -0.223 and 0.225 | 0.523 and 0.791 | 0.646 and 0.574 | -0.145 and 0.884 | 0.648 and 0.88 | -0.22 and 0.117 | 0.0494 (inactive) and -0.803 (inactive) |
| CCOC(=O)C[C@H]1[C@H](OC(=O)c2ccccc2-c2ccccc2)[C@@H](NC(=O)c2ccccc2)c2cc(OCCCO)ccc2N1C(=O)c1ccc2ccccc2n1 | 0.861 and 1.4 | 0.547 and 0.311 | -0.0011 and 0.466 | 0.0271 and 0.432 | 0.41 and 1.12 | 0.566 and 0.845 | 1.1 and 0.202 | 0.513 and 0.934 | 0.692 and 0.31 | -0.233 (inactive) and -0.818 (inactive) |
| CCCC[C@@H]1CN2[C@H](c3ccc(Br)cc3)[C@@H](C)CC[C@H]2C(=O)O1 | -0.408 and 2.44 | -0.535 and -0.105 | -0.0211 and 0.0131 | -0.167 and 0.546 | 0.0438 and -0.0845 | 0.186 and 0.0412 | 0.5 and 0.647 | -0.128 and 0.0556 | -0.22 and 0.313 | -0.052 (inactive) and -1.79 (inactive) |
| C[C@@H]1CC[C@@H](C(=O)O)N[C@H]1c1ccc(-c2ccco2)cc1 | 0.893 | -0.253 | 0.0242 | 1.02 | 1.32 | 1.14 | 1.41 | 1.18 | 0.589 | -0.906 (inactive) |
| C[C@@H](c1ccccc1)N1C(=O)[C@H]2[C@H]3[C@H](O)[C@H](O)CC(=O)[C@@H]3CC[C@H]2C1=O | 0.338 | 0.793 | 0.866 | 0.212 | 0.605 | 1.08 | 0.792 | 1.64 | 0.108 | -1.87 (inactive) |
| CO[C@@H]1COC(=O)CC=C[C@H](C)[C@@H](NS(=O)(=O)c2ccc(C)cc2)COC(=O)CC=C[C@@H]1C | 0.395 and -0.145 | 0.214 and -0.651 | -0.0379 and -0.578 | 0.0363 and -2.26 | 0.407 and 1.42 | 1.16 and 1.17 | 1.66 and -1.16 | 1.32 and 0.9 | 0.216 and -0.0758 | -0.439 (inactive) and 1.32 (inactive) |
| COC(=O)C1=C(C)N(Cc2ccccc2)C2=C3C(=O)N(c4ccccc4)C(=O)[C@@H]3[C@@](O)(C(=O)OC)C(=O)N2[C@@H]1c1ccccc1 | 0.387 and 0.668 | 0.186 and 1.1 | 0.14 and 0.113 | 0.212 and 0.393 | 0.988 and 0.726 | 1.63 and 0.5 | 0.895 and 1.76 | 0.823 and 0.745 | 0.0882 and 0.764 | -0.471 (inactive) and -1.33 (inactive) |
| C=CCN(Cc1ccccc1)C(=O)C1N(c2ccc(CCO)cc2)C(=O)C2C(C(=O)O)C3C=CC21O3 (stereo not given) | -1.33 and -0.796 | -1.49 and -1.7 | 0.0389 and -0.704 | -0.944 and -1.58 | -2 and -2.08 | -2.32 and -2.92 | -0.571 and -0.775 | -2.53 and -1.55 | -0.0866 and 1.16 | -0.927 (inactive) and -0.283 (inactive) |
| C=CCN1C(=O)[C@]2(O[C@H](CCn3cc(CCO)nn3)[C@@H]([Si](C)(C)c3ccc(OC)cc3)[C@@H]2C)c2cc(N3C(=O)c4cccc5cccc3c45)ccc21 | 0.783 and 1.59 | 1.14 and 1.08 | 0.216 and 0.369 | 0.57 and 0.583 | 0.687 and 0.0673 | 0.296 and 0.381 | -1.09 and -0.743 | 0.794 and 0.721 | 0.532 and 0.53 | -0.511 (inactive) and 0.185 (inactive) |
| C=CCN(CCCCC)C(=O)C1N(c2c(Cl)cccc2CO)C(=O)C2C(C(=O)O)C3C=CC21O3 (stereo not given) | -1.91 and -0.805 | -0.751 and -1.1 | -0.845 and -0.37 | -1.41 and -1.31 | -2.55 and -0.968 | -2.42 and -2.09 | -1.02 and -0.472 | -1.6 and -1.98 | -2.05 and -1.28 | 0.975 (inactive) and 0.308 (inactive) |
| Cc1ccc(S(=O)(=O)N[C@H]2COC(=O)[C@@H](Cc3ccccc3)NC(=O)[C@@H](C)COC(=O)CC=C[C@@H]2C)cc1 | -0.619 and 1.81 | -0.95 and -0.164 | -0.282 and 0.116 | -0.747 and -0.0169 | 1.18 and 0.825 | 0.575 and 0.462 | 0.636 and -1.01 | 0.678 and 0.882 | -0.892 and -0.0489 | -0.287 (inactive) and -0.431 (inactive) |
| C=CCN(C(=O)C1N(CCCCCCO)C(=O)C2C(C(=O)O)C3C=CC21O3)c1ccc(OC)cc1 (stereo not given) | -1.91 and -1.82 | -1.26 and -1.68 | 0.85 and -0.212 | -1.05 and -2.02 | -1.83 and -1.96 | -2.95 and -1.96 | 1.34 and 0.478 | -2.4 and -2.28 | -0.537 and -0.483 | -1.09 (inactive) and -1.38 (inactive) |
